# High-throughput results (PubChem)
# CHT PAM = CHT positive allosteric modulators, primary screen, cell-based, membrane potential dye, choline EC20; High affinity choline transporter 1 (Homo sapiens), Q9GZV3; CHT-expressing cells; active compounds read high; LV-AA mutant CHT in HEK293 cells; B-score at 10 µM; actives 0.49% (n = 310,000);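 active means initial fluorescence not abnormally high and integrated response B-score, plate-corrected, over 3 SD above library mean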
# Target sequence (Q9GZV3 whole entry, looked up): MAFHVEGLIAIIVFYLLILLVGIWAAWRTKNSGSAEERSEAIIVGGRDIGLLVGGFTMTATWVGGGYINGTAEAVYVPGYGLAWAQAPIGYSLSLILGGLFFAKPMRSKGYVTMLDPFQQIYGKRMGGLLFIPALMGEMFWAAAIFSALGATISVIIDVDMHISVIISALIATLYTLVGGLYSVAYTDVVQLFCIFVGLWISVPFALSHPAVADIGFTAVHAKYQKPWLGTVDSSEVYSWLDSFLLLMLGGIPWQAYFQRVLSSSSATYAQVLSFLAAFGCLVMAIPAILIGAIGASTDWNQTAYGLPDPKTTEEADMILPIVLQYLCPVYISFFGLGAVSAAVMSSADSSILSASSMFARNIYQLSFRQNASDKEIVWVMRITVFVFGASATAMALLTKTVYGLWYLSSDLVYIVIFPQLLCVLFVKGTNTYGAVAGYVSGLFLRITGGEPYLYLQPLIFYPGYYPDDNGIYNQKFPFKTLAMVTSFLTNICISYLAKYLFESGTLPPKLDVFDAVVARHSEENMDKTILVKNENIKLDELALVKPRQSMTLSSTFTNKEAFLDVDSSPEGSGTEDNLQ
# MEKK2wt PB1 HTS = modulators of MEK5 binding to wildtype MEKK2, primary screen, biochemical, multiplex bead flow cytometry, Alexa488-MEK5; Mitogen-activated protein kinase kinase kinase 2 (Homo sapiens), Q9Y2U5; Alexa488-MEK5 binding to MEKK2 WT; actives lie on both sides; binding response (% of control), % at 10 µM; actives 1.1% (n = 290,000); in the data active means binding response below about 67% or above about 130%
# SUMO Mot1 rescue = yeast Mot1-301 growth rescue at high temperature, primary screen, SUMOylation pathway inhibitor project, S. cerevisiae, ATP luminescence, 38.5C | S. cerevisiae Mot1-301 growth rescue; percent above DMSO median, 100 means doubled | growth rescue, % at 18.8 µM | actives 1% (n = 320,000) | AID 2716, 2010;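 active means every valid replicate shows activation above 250% relative to neutral control wells; inactive means the rest, any valid replicate at or below 250%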;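 further: OY570 slx delta 5 strain wells were the positive control but not used for scaling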
# CHT inh = inhibitors of human choline transporter CHT | High affinity choline transporter 1 (Homo sapiens), Q9GZV3 | B-score at 10 µM | CHT-expressing cells, membrane potential dye, choline response; active compounds read low | actives 0.86% (n = 310,000) | AID 488975, 2010;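 active means B-score over 3 SD under the library average, and starting fluorescence ratio not unusually high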;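 further: choline stimulus applied at its EC90 after an EC20 pre-addition; B-score computed on integrated fluorescence ratio after choline addition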
# MEKK2 mut-MEK5 = MEK5 binding signal on mutant MEKK2 PB1, primary screen, biochemical, multiplex bead flow cytometry, Alexa488-MEK5; Alexa488-MEK5 binding to MEKK2 mutant; actives 0.35% (n = 290,000); percent response, % at 10 µM; in the data active means percent response above about 24%, passing the limit was not always enough
# MEKK3 PB1 HTS = modulators of MEKK3-MEK5 PB1 binding, primary screen, biochemical, wildtype MEKK3, multiplex bead flow cytometry, Alexa488-MEK5; Mitogen-activated protein kinase kinase kinase 3 (Homo sapiens), Q99759; bead-based flow cytometry, Alexa488-MEK5 binding to MEKK3; actives lie on both sides; 0 = blocked by unlabeled MEK5, 100 = vehicle; binding response (% of control), % at 10 µM; actives 1.4% (n = 290,000);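 active means binding response more than 3 SD above or below the average of its plate-row segment, actives on both sides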;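 further: Alexa488 bead fluorescence after subtracting the streptavidin-only scavenger bead signal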
# * hit, by the source's call; i = inactive; · = not tested or not shown; + = active, no number; ! = not active in a repeat; [ ] = another dose, or the depositor's remark. In the library only some 4.1% were active in any assay of this set; here they are far more common.
SMILES,CHT PAM,MEKK2wt PB1 HTS,SUMO Mot1 rescue,CHT inh,MEKK2 mut-MEK5,MEKK3 PB1 HTS
CCCCc1ccc(NC(=O)C2CCCO2)cc1 (centres undefined),i,100.0,·,i,3.0,100.0
COc1ccccc1OCCN1CSC(=S)N(C)C1,i,99.0,+,i,-1.0,97.0
CC(=O)CCCCn1cnc2c1c(=O)n(C)c(=O)n2C,i,-14.0*!,17.5,i,-7.0,90.0
O=C(c1ccccc1)n1c(=O)cc[nH]c1=O,i,·,-26.0,i,·,·
CCCCc1cc(=O)oc2cc(C)cc(O)c12,i,89.0,3.6,i,-5.0,94.0
O=C(Nc1ccc(OC(F)(F)F)cc1)c1ccc(S(=O)(=O)N2CCOCC2)o1,i,98.0,0.4,i,3.0,103.0
COc1ccccc1N1CCN(C(=O)C2C3C=CC4(CN(Cc5ccccc5Cl)C(=O)C24)O3)CC1 (centres undefined),i,86.0,-4.7,i,-2.0,82.0*[inhibitor]
COc1ccc2c(c1)[C@H]1[C@H](CO2)[C@H](c2ccccc2)[C@]2(C)C(=O)Nc3ccccc3C(=O)N12,i,·,108.6,i,·,·
Nn1c(SC/C=C/c2ccccc2)nnc1-c1ccncc1,i,·,-2.0,i,·,·
O=C(Nc1ccc([N+](=O)[O-])cc1)Nc1ccc(N2CCOCC2)c2nonc12,i,96.0,-20.1,i,-4.0,96.0
O=C(CCCc1nc(-c2ccccc2Cl)no1)NC1CCCC1,i,100.0,·,i,0.0,99.0
Cn1ccnc1C(=O)Cc1ccc([N+](=O)[O-])cc1,i,·,41.4,i,·,·
C=CCn1c(SCC(=O)Nc2cc3oc4ccccc4c3cc2OC)nnc1-c1cnccn1,i,140.0*,-8.9,i,11.0,110.0
O=C(N/N=C/C=C\c1ccco1)c1ccccn1,i,104.0,-9.7,i,4.0,112.0
O=C(Nc1cccc(S(=O)(=O)N2CCCC2)c1)c1cccc(OC(F)F)c1,i,·,353.0*,i,·,·
C/C(=N/NC(=O)CNC(=O)COc1ccccc1)c1ccco1,i,95.0,4.0,i,-2.0,92.0
CCCN1C(=O)c2ccccc2NC1c1ccc(Cl)c(Cl)c1 (centres undefined),7.28*,103.0,-5.1,i,6.0,106.0
COc1ccc(C(=O)NCCS(=O)(=O)N2CCc3ccccc3C2)cc1,i,·,530.3*,i,·,·
CN(NC1OC(=O)c2ccccc21)c1ccc(Cl)cc1[N+](=O)[O-] (centres undefined),i,89.0,-8.0,i,-8.0,84.0
CC(=O)c1ccc(S(=O)(=O)NC2CC(=O)N(c3ccc(Cl)cc3)C2)cc1 (centres undefined),i,·,198.7,i,·,·
O=C(CNC(=O)c1ccc(Cl)cc1)NC(CO)c1ccccc1 (centres undefined),i,99.0,4.1,i,3.0,103.0
CN1C(=O)c2cccc3c(S(=O)(=O)Nc4ccccn4)ccc1c23,i,100.0,280.1*,i,7.0,107.0
Cc1cc(C)cc(C(=O)NCC(=O)OCC(=O)Nc2cccnc2Cl)c1,i,94.0,·,i,-1.0,98.0
CCN(CC)CCN(C(=O)c1cc2ccccc2cc1OC)c1nc2ccc(OC)cc2s1,i,148.0*,-26.4,i,26.0*,103.0
CC(Oc1ccc(Br)cc1)C(=O)Nc1ccc(S(=O)(=O)N(C)C2CCN(C)CC2)cc1 (centres undefined),7.13*,·,5.6,i,·,·
SMILES,CHT PAM,MEKK2wt PB1 HTS,SUMO Mot1 rescue,CHT inh,MEKK2 mut-MEK5,MEKK3 PB1 HTS
C/C(=C\C(=O)c1sccc1Cl)N(C)C,i,96.0,2.6,i,0.0,100.0
CC12CCC(=O)N1C(C(=O)NNC(=O)c1ccccc1)CS2 (centres undefined),i,·,-19.4,i,·,·
Cc1c(C)n(C)c2ccc(C(=O)NCCCN(C)C3CCCCC3)cc12,i,145.0*,35.9,i,12.0,101.0
CC(C)OP(=O)(OC(C)C)C(Nc1ccccc1)c1cccc2c1OCO2 (centres undefined),i,98.0,278.7*,i,34.0,99.0
Cc1ccc(-c2csc(NC(=O)C3=NN(C4CCS(=O)(=O)C4)C(=O)CC3)n2)cc1 (centres undefined),i,107.0,-6.8,i,-2.0,106.0
CCN(CC)CCCNC(=O)CCC(=O)Nc1ccc2nc(N3CCCCC3)cc(C)c2c1,i,108.0,888.6*,i,7.0,95.0
Cc1cc(C)c2cc(C(=O)Nc3ccc(C)c(F)c3)[nH]c2c1,i,96.0,339.9*,i,-5.0,92.0
CC1CCC(C(C)C)C(OC(=O)Cn2c(-c3ccc(Br)cc3)[n+](C)c3ccccc32)C1 (centres undefined),i,147.0*!,-24.0,i,11.0,97.0
CCCN(CCC)C(=O)Cn1c(=O)n(CCCCC(=O)NCc2ccco2)c(=O)c2ccccc21,i,97.0,294.4*,i,15.0,100.0
O=C(CSCc1ccccc1)NNC(=S)Nc1cccc(Cl)c1Cl,i,105.0,·,i,4.0,100.0
Cc1ccc(C(=O)N2CCSC2=S)cc1,i,-10.0*,1.8,i,4.0,105.0
Nc1nc(N2CCN(C/C=C/c3ccccc3)CC2)nc2ccccc12,i,114.0,-0.2,-6.76*,13.0,101.0
Cc1ccc(Cl)cc1-n1ncc2c(NNC(=O)c3ccco3)ncnc21,i,99.0,347.5*,i,1.0,99.0
Cc1ccccc1NS(=O)(=O)c1ccc2c3c(cccc13)C(=O)N2C,i,100.0,351.0*,i,-4.0,99.0
CN(C)CCOc1ccccc1Cc1ccccc1,i,-18.0*,-15.7,i,-2.0,78.0
CC(C)(C)NC(=O)CCN(/N=C/c1ccccc1F)C1=NS(=O)(=O)c2ccccc21,i,106.0,311.8*,i,6.0,105.0
COc1ccccc1OCC(=O)N/N=C1/SCC(=O)N1Cc1ccccc1,i,105.0,354.4*,i,12.0,107.0
